# Source: PubChem BioAssay (EPA / NIEHS)
# Inconclusive results are not listed. The source made the active and inactive calls. Rule for the calls, unless noted: active = hit-call score of the fitted dose curve at least 0.9, where 1 is the maximum; inactive = score below 0.9.
# Tests used:
# [1] = molecular target: Paired box protein Pax-6 (Homo sapiens) (UniProt P26367); experiment: ATG_Pax6_CIS: Attagene CIS-FACTORIAL HepG2 Assay for human Paired Box 6 (PAX6) (AID 2282956); conditions: HepG2 CIS-FACTORIAL PAX6 reporter transcription, RNA readout; actives raise or lower the signal
# Outline: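 HepG2 cells transiently transfected with multiplexed cis-promoter reporter units (endogenous TF activity) were dosed for 24 h. Reporter mRNA was quantified by RT-PCR, 6-FAM labeling, HpaI digestion and capillary electrophoresis; bidirectional fitting versus DMSO baseline.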
# [2] = ATG_PXRE_CIS: Attagene CIS-FACTORIAL HepG2 Assay for human Pregnane X Receptor Element (PXRE) (AID 2282957); conditions: HepG2 Attagene CIS-FACTORIAL PXRE reporter, mRNA; actives raise or lower the signal
# Outline: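 HepG2 cells transiently transfected with cis-element-driven multiplexed reporter units; after 24 h chemical exposure, reporter mRNA measured by RT-PCR, 6-FAM labelling, HpaI digestion and capillary electrophoresis. Bidirectional fitting relative to DMSO.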
# [3] = ATG_PPRE_CIS: Attagene CIS-FACTORIAL HepG2 Assay for human Peroxisome Proliferator-activated Response Element (PPRE) (AID 2282958); conditions: HepG2 PPRE cis-element reporter, Attagene transcription factor profiling; actives raise or lower the signal
# Outline: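 HepG2 cells are transiently transfected with multiplexed cis-promoter reporter units to report endogenous PPAR activity. After 24 h dosing, reporter mRNA is read by RT-PCR and capillary electrophoresis. Fitting is bidirectional against DMSO.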
# [4] = ATG_RORE_CIS: Attagene CIS-FACTORIAL HepG2 Assay for human RAR-related Orphan Receptor Element (RORE) (AID 2282959); conditions: HepG2 Attagene cis-factorial RORE reporter, mRNA; actives raise or lower the signal
# Outline: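 HepG2 cells carrying transiently transfected cis-regulated reporter units; RORE-driven reporter mRNA quantified 24 h post-dosing by RT-PCR, 6-FAM primer extension, HpaI digestion and capillary electrophoresis. Bidirectional fit versus DMSO.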
# [5] = ATG_Sox_CIS: Attagene CIS-FACTORIAL HepG2 Assay for human SRY-box transcription factor (SOX) (AID 2282960); conditions: HepG2 Attagene cis-factorial SOX reporter, mRNA; actives raise or lower the signal
# Outline: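 HepG2 cells transiently transfected with multiple cis-regulated reporter units, then dosed for 24 h. Reporter mRNA quantified by RT-PCR, fluorescent labelling, HpaI digestion and capillary electrophoresis; bidirectional fit versus DMSO.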
# [6] = molecular target: Transcription factor Sp1 (Homo sapiens) (UniProt P08047); experiment: ATG_Sp1_CIS: Attagene CIS-FACTORIAL HepG2 Assay for human Specificity Protein 1 (Sp1) (AID 2282961); conditions: HepG2 Sp1 cis-reporter transcription, actives raise or lower the signal
# Outline: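 HepG2 cells transiently transfected with multiplexed cis-regulated reporter constructs, chemical exposure 24 h. Reporter mRNA quantified by RT-PCR with capillary electrophoresis; bidirectional fit relative to DMSO.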
# [7] = ATG_SREBP_CIS: Attagene CIS-FACTORIAL HepG2 Assay for human Sterol Regulatory Element Binding (SREBP) (AID 2282962); conditions: HepG2 Attagene cis-factorial SREBP reporter, mRNA; actives raise or lower the signal
# Outline: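 HepG2 cells transiently transfected with multiplexed cis-element reporter units report endogenous transcription factor activity. After 24 h of chemical exposure, reporter mRNA was quantified by RT-PCR, 6-FAM labelling, HpaI digestion and capillary electrophoresis; bidirectional fits used DMSO as baseline.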
# [8] = molecular target: Signal transducer and activator of transcription 3 (Homo sapiens) (UniProt P40763); experiment: ATG_STAT3_CIS: Attagene CIS-FACTORIAL HepG2 Assay for human Signal Transducer and Activator of Transcription 3 (STAT3) (AID 2282963); conditions: HepG2, Attagene cis-factorial STAT3 reporter transcription; actives raise or lower the signal
# Outline: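 HepG2 cells transiently transfected with multiple cis-element-driven reporter units report endogenous transcription factor activity. After 24 h compound exposure, reporter mRNA is measured by RT-PCR, 6-FAM labelling, HpaI digestion and capillary electrophoresis. Fitted bidirectionally versus DMSO.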
# [9] = ATG_TA_CIS: Attagene CIS-FACTORIAL HepG2 Assay for human TA Basal Promoter (AID 2282964); conditions: HepG2 Attagene CIS-factorial TA basal promoter reporter; actives raise or lower the signal
# Outline: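 Fluorescence from labelled RT-PCR reporter fragments, separated by capillary electrophoresis, gives the signal. Cells: HepG2 transiently carrying multiple reporter units, 24 h chemical dosing. Gain or loss relative to DMSO.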
# [10] = ATG_TAL_CIS: Attagene CIS-FACTORIAL HepG2 Assay for human TAL Basal Promoter (AID 2282966); conditions: HepG2 Attagene cis-factorial TAL promoter reporter; actives raise or lower the signal;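 note: background control endpoint measuring basal TAL promoter reporter mRNA not a specific factor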
# Outline: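 HepG2 cells transiently transfected with multiplexed cis-promoter reporter units, dosed 24 h. Reporter mRNA quantified by RT-PCR, 6-FAM labelling, HpaI digestion and capillary electrophoresis; TAL basal promoter serves as background control, fitted bidirectionally versus DMSO.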
# [11] = ATG_TGFb_CIS: Attagene CIS-FACTORIAL HepG2 Assay for human Transforming Growth Factor (TGF) (AID 2282967); conditions: HepG2 Attagene CIS TGFb reporter, mRNA transcription; actives raise or lower the signal
# Outline: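 Bidirectional fitting relative to DMSO gave the endpoint. Underlying data: reporter mRNA from HepG2 cells carrying transiently transfected cis-regulated reporter constructs, harvested 24 h after dosing and analyzed by RT-PCR and capillary electrophoresis.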
# [12] = ATG_VDRE_CIS: Attagene CIS-FACTORIAL HepG2 Assay for human Vitamin D Receptor Element (VDRE) (AID 2282968); conditions: HepG2 VDRE cis-reporter transcription, actives raise or lower the signal
# Outline: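 Transiently transfected HepG2 cells carrying cis-regulated reporter transcription units were exposed for 24 h. Reporter mRNA was measured by RT-PCR with fluorescent labelling and capillary electrophoresis, and fitted in both directions against DMSO.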
# [13] = molecular target: Nuclear receptor subfamily 1 group I member 3 (Homo sapiens) (UniProt Q14994); experiment: ATG_CAR_TRANS: Attagene TRANS-FACTORIAL HepG2 Assay for human Constitutive Androstane Receptor (CAR) (AID 2282969; active = hit-call score of the fitted dose curve at least 0.9, where 1 is the maximum;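 note: activators raise reporter mRNA above DMSO so AC50 marks induction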); conditions: HepG2 Attagene TRANS-FACTORIAL CAR reporter
# Outline: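 HepG2 cells transiently transfected with GAL4-UAS reporter units; TRANS format reads activity of exogenous chimeric NR-Gal4 protein. After 24 h dosing, reporter mRNA quantified by RT-PCR, 6-FAM labelling and capillary electrophoresis; gain of signal fitted against DMSO.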
# [14] = molecular target: X-box-binding protein 1 (Homo sapiens) (UniProt P17861); experiment: ATG_Xbp1_CIS: Attagene CIS-FACTORIAL HepG2 Assay for human X-box Binding Protein 1 (XBP1) (AID 2282972); conditions: HepG2 XBP1 cis-element reporter, Attagene multiplex; actives raise or lower the signal
# Outline: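 HepG2 cells transiently transfected with cis-regulated multiple reporter transcription units; endogenous transcription factor activity measured 24 hours after chemical dosing. Reporter mRNA quantified by RT-PCR, 6-FAM primer extension, HpaI digestion and capillary electrophoresis; bidirectional fitting versus DMSO.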
# [15] = ATG_TCF_b_cat_CIS: Attagene CIS-FACTORIAL HepG2 Assay for human T-Cell-Factor with beta-catenin (TCF/b-cat) (AID 2282965); conditions: HepG2 TCF/beta-catenin cis-reporter transcription, actives raise or lower the signal
# Outline: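 HepG2 cells transiently transfected with cis-promoter-driven multiplexed reporter units; reporter mRNA measured 24 h after dosing by RT-PCR, FAM labelling, HpaI digestion and capillary electrophoresis. Bidirectional fitting relative to DMSO baseline.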
# [16] = ATG_M_19_TRANS: Attagene TRANS-FACTORIAL HepG2 Assay for M19 Transcription Factor (Internal Marker) (AID 2282974; active = hit-call score of the fitted dose curve at least 0.9, where 1 is the maximum); conditions: HepG2 Attagene TRANS-FACTORIAL M19 internal marker reporter
# Outline: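 HepG2 transiently transfected with GAL4-UAS multiplex reporter constructs, exposed 24 h; reporter RNA quantified by RT-PCR, 6-FAM labeling, HpaI digestion and capillary electrophoresis; internal background marker fitted upward versus DMSO.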
# [17] = molecular target: Estrogen-related receptor gamma (Homo sapiens) (UniProt P62508); experiment: ATG_ERRg_TRANS: Attagene TRANS-FACTORIAL HepG2 Assay for human Estrogen-Related Receptor gamma (ERRg) (AID 2282977; active = hit-call score of the fitted dose curve at least 0.9, where 1 is the maximum;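 note: hits increase reporter signal over DMSO so potencies reflect activators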); conditions: HepG2 Attagene TRANS reporter, ERRg transactivation
# Outline: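 Transfect HepG2 with multiple GAL4-UAS reporter transcription units; dose chemicals 24 h; isolate RNA, reverse-transcribe with oligo(dT), PCR-amplify, label with 6-FAM, digest with HpaI; size fragments by capillary electrophoresis. DMSO serves as negative control.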
# [18] = ATG_GAL4_TRANS: Attagene TRANS-FACTORIAL HepG2 Assay for GAL4 (Internal Marker) (AID 2282976; active = hit-call score of the fitted dose curve at least 0.9, where 1 is the maximum); conditions: HepG2 Attagene TRANS GAL4 internal marker reporter
# Outline: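 Background-control readout: GAL4-UAS reporter transcript in transiently transfected HepG2 cells after 24 h compound exposure. Measured by RT-PCR, 6-FAM primer extension, HpaI digest and capillary electrophoresis; gain-of-signal fit versus DMSO.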
# [19] = molecular target: Steroid hormone receptor ERR1 (Homo sapiens) (UniProt P11474); experiment: ATG_ERRa_TRANS: Attagene TRANS-FACTORIAL HepG2 Assay for human Estrogen-Related Receptor alpha (ERRa) (AID 2282971; active = hit-call score of the fitted dose curve at least 0.9, where 1 is the maximum); conditions: HepG2 Attagene TRANS reporter, ERRa transactivation
# Outline: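 HepG2 cells transiently transfected with GAL4-UAS reporter units and chimeric NR-Gal4 constructs; after 24 hour compound incubation, reporter mRNA quantified by RT-PCR, fluorescent labelling and capillary electrophoresis, gain of signal versus DMSO.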
# Paired box protein Pax-6 (Homo sapiens), sequence (P26367 whole entry, looked up): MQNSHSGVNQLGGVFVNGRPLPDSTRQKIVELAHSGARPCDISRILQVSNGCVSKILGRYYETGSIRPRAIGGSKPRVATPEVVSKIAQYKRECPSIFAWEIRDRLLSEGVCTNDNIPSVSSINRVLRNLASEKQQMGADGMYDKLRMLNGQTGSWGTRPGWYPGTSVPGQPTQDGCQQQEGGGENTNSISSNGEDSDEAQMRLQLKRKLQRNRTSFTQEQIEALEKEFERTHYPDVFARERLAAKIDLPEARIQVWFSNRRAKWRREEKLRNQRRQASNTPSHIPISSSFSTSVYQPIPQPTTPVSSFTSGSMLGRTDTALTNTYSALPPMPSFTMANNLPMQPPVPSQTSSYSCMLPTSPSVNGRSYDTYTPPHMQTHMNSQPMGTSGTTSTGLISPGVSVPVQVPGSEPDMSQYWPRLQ
# Estrogen-related receptor gamma (Homo sapiens), sequence (P62508 whole entry, looked up, the tested form may be a part): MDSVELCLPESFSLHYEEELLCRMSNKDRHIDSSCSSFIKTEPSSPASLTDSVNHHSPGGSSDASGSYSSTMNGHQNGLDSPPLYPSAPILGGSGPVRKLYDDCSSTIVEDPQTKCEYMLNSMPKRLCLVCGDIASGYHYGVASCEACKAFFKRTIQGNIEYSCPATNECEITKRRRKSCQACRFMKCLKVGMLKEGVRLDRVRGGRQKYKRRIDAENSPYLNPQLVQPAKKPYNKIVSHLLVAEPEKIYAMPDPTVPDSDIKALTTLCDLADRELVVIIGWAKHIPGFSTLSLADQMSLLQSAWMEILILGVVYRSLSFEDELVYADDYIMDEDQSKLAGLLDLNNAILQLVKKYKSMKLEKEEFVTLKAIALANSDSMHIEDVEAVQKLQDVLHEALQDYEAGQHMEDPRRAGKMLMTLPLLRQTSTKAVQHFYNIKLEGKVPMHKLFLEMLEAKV
# X-box-binding protein 1 (Homo sapiens), sequence (P17861 whole entry, looked up): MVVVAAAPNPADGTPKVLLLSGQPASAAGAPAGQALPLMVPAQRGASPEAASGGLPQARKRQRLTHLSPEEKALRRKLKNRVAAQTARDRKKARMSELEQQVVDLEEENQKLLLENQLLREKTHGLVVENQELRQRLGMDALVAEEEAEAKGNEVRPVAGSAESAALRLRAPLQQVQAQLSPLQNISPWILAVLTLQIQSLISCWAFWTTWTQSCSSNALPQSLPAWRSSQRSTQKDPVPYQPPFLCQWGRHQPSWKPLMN
# Transcription factor Sp1 (Homo sapiens), sequence (P08047 whole entry, looked up): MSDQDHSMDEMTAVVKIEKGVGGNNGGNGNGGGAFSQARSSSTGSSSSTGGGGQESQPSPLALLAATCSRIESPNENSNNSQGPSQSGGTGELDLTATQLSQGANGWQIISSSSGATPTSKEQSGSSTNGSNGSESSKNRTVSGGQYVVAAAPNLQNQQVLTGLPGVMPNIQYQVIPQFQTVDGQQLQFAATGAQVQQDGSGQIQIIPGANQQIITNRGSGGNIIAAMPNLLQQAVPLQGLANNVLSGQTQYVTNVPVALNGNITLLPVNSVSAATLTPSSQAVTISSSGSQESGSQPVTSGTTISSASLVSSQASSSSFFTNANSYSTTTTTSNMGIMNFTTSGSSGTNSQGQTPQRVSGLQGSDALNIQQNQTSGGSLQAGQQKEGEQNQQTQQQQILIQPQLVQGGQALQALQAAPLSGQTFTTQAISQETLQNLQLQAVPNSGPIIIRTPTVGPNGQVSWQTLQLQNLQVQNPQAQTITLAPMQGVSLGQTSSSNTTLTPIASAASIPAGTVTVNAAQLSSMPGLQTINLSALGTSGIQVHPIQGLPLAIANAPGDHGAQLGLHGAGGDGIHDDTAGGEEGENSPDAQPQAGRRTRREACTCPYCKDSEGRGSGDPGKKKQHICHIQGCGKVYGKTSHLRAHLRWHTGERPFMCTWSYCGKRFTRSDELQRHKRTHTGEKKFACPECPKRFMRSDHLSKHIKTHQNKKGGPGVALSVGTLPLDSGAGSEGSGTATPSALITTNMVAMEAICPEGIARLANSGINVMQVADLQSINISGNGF
# Nuclear receptor subfamily 1 group I member 3 (Homo sapiens), sequence (Q14994 whole entry, looked up, the tested form may be a part): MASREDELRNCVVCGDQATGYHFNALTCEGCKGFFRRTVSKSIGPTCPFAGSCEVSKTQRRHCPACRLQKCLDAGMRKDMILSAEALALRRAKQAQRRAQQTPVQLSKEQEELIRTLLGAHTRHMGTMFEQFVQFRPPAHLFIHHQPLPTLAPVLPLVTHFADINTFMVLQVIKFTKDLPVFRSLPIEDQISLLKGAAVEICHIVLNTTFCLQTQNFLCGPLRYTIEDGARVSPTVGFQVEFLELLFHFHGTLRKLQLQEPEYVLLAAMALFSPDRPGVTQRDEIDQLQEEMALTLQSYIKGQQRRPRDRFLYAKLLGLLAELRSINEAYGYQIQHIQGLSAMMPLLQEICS
# Signal transducer and activator of transcription 3 (Homo sapiens), sequence (P40763 whole entry, looked up): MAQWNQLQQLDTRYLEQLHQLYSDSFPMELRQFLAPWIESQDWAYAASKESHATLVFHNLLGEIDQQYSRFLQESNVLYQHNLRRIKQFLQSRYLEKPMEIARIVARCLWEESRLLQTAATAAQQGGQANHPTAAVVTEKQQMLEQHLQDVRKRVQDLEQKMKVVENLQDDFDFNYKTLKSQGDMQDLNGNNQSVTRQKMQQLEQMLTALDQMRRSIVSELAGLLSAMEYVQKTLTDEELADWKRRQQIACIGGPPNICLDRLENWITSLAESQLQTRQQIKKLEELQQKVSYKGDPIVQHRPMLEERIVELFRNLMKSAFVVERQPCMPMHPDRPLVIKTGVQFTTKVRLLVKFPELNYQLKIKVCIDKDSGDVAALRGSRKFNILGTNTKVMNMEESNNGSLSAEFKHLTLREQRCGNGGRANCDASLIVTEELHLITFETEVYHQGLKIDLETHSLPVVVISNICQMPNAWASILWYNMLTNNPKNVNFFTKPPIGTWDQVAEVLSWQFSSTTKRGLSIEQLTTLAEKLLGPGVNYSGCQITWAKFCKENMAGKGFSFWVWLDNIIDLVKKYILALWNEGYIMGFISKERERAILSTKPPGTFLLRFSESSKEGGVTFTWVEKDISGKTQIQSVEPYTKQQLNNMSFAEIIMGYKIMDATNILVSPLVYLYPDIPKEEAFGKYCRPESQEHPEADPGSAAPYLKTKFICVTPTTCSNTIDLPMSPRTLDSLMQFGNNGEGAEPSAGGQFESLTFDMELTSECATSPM
# Steroid hormone receptor ERR1 (Homo sapiens), sequence (P11474 whole entry, looked up, the tested form may be a part): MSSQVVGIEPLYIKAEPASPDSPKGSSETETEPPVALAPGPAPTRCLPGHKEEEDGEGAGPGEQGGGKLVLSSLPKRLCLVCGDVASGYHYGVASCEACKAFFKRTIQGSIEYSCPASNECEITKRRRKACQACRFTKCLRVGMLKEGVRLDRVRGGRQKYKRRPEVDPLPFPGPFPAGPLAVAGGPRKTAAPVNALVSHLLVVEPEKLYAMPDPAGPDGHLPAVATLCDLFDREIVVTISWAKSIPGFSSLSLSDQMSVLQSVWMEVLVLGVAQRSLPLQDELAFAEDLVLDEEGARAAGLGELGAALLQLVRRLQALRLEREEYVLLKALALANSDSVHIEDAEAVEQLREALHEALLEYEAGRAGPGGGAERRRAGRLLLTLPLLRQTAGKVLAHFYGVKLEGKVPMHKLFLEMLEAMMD
structure (smiles),measurement,setting,value
CCCCCCCCCCCCCCN(CCO)CCO,outcome,[1],inactive
same,AC50,[2],2.92 µM (active)
same,outcome,[3],inactive
same,outcome,[4],inactive
same,outcome,[5],inactive
same,AC50,[6],11.1 µM (active)
same,AC50,[7],7.35 µM (active)
same,outcome,[8],inactive
same,outcome,[9],inactive
same,outcome,[10],inactive
same,outcome,[11],inactive
same,outcome,[12],inactive
same,outcome,[13],inactive
same,outcome,[14],inactive
C/C=C(\C)C(=O)OCCc1ccccc1,outcome,[1],inactive
same,AC50,[2],27.7 µM (active)
same,outcome,[3],inactive
same,outcome,[4],inactive
same,outcome,[5],inactive
same,outcome,[6],inactive
same,outcome,[7],inactive
same,outcome,[8],inactive
same,outcome,[9],inactive
same,outcome,[15],inactive
same,outcome,[10],inactive
same,outcome,[11],inactive
same,outcome,[13],inactive
same,outcome,[14],inactive
same,outcome,[16],inactive
same,outcome,[17],inactive
O=Cc1ccccc1S(=O)(=O)O,outcome,[1],inactive
same,outcome,[2],inactive
same,outcome,[3],inactive
same,outcome,[4],inactive
same,outcome,[5],inactive
same,outcome,[6],inactive
same,outcome,[7],inactive
same,outcome,[8],inactive
same,outcome,[9],inactive
same,outcome,[15],inactive
same,outcome,[10],inactive
same,outcome,[11],inactive
same,outcome,[12],inactive
same,outcome,[14],inactive
O=C1OC(=O)c2c(Br)c(Br)c(Br)c(Br)c21,outcome,[1],inactive
same,outcome,[2],inactive
same,outcome,[3],inactive
same,outcome,[4],inactive
same,outcome,[5],inactive
same,outcome,[6],inactive
same,outcome,[7],inactive
same,outcome,[8],inactive
same,outcome,[15],inactive
same,outcome,[10],inactive
same,outcome,[11],inactive
same,outcome,[12],inactive
same,outcome,[14],inactive
same,outcome,[18],inactive
COc1cc(CCC(C)=O)ccc1O,outcome,[1],inactive
same,outcome,[2],inactive
same,outcome,[3],inactive
same,outcome,[4],inactive
same,outcome,[5],inactive
same,outcome,[6],inactive
same,outcome,[7],inactive
same,outcome,[8],inactive
same,outcome,[15],inactive
same,outcome,[10],inactive
same,outcome,[11],inactive
same,outcome,[12],inactive
same,outcome,[14],inactive
same,outcome,[16],inactive
same,outcome,[18],inactive
same,outcome,[17],inactive
C=C(C#N)C(=O)OCC,outcome,[1],inactive
same,outcome,[2],inactive
same,outcome,[3],inactive
same,outcome,[4],inactive
same,outcome,[5],inactive
same,outcome,[6],inactive
same,outcome,[7],inactive
same,outcome,[8],inactive
same,AC50,[15],100 µM (active)
same,outcome,[10],inactive
same,outcome,[11],inactive
same,outcome,[14],inactive
same,outcome,[16],inactive
C=CC(C)C#N (centres undefined),outcome,[1],inactive
same,outcome,[2],inactive
same,outcome,[3],inactive
same,outcome,[4],inactive
same,outcome,[5],inactive
same,outcome,[6],inactive
same,outcome,[7],inactive
same,outcome,[8],inactive
same,outcome,[15],inactive
same,outcome,[10],inactive
same,outcome,[11],inactive
same,outcome,[12],inactive
same,outcome,[13],inactive
same,outcome,[14],inactive
same,outcome,[18],inactive
C=Cc1ccncc1,AC50,[1],33.1 µM (active)
same,AC50,[2],33.1 µM (active)
same,AC50,[3],13.5 µM (active)
same,AC50,[4],10.2 µM (active)
same,AC50,[5],21.8 µM (active)
same,AC50,[7],17.1 µM (active)
same,outcome,[8],inactive
same,outcome,[9],inactive
same,AC50,[15],57 µM (active)
same,outcome,[10],inactive
same,outcome,[11],inactive
same,AC50,[12],20.2 µM (active)
same,outcome,[13],inactive
same,outcome,[19],inactive
same,AC50,[14],26.1 µM (active)
same,outcome,[16],inactive
same,outcome,[17],inactive
O=C1NC2NC(=O)NC2N1 (centres undefined),outcome,[1],inactive
same,AC50,[2],27.9 µM (active)
same,outcome,[3],inactive
same,outcome,[4],inactive
same,outcome,[5],inactive
same,outcome,[6],inactive
same,outcome,[7],inactive
same,outcome,[8],inactive
same,outcome,[15],inactive
same,outcome,[10],inactive
same,outcome,[11],inactive
same,outcome,[12],inactive
same,outcome,[14],inactive
same,outcome,[16],inactive
same,outcome,[18],inactive
